From PubChem BioAssay (NCATS)
Results filed as inconclusive are left out. Active and inactive are the calls of the source. Calls come from the whole dose curve; as a rule, active = well fitted curve in the direction sought with a large enough effect; inconclusive = small, poorly fitted or top-dose-only effect, or another doubt; inactive = no such curve, though single readings can be large; an effect the other way counts as inactive or inconclusive.

Assays:
Es-2 = experiment: Primary qHTS to identify gynecologic anti-cancer compounds using libraries of approved drugs and bioactive compounds (AID 1345084); details: Gynecologic cancer cell panel viability, ATPlite luminescence, 48 h; series mostly up to 57.5 µM; note: nearly all actives have a fitted effect of over 55% in size
In short: (§1)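 Measured: luminescence after ATPlite addition (15 min, RT). Exposure: 48 h, 37 C, 5% CO2.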

HeLa = experiment: as above; details: Gynecologic cancer cell panel viability, ATPlite luminescence, 48 h; series mostly up to 57.5 µM
In short: as §1

Hek293T = experiment: as above; details: Gynecologic cancer cell panel viability, ATPlite luminescence, 48 h, control line for the selectivity index; series mostly up to 57.5 µM
In short: as §1

JEG-3 = experiment: as above; details: Gynecologic cancer cell panel viability, ATPlite luminescence, 48 h; series mostly up to 57.5 µM
In short: as §1

OV90 = experiment: as above; details: Gynecologic cancer cell panel viability, ATPlite luminescence, 48 h; series mostly up to 57.5 µM
In short: as §1

PA-1 = experiment: as above; details: Gynecologic cancer cell panel viability, ATPlite luminescence, 48 h; series mostly up to 57.5 µM
In short: as §1

SKOV3 = experiment: as above; details: Gynecologic cancer cell panel viability, ATPlite luminescence, 48 h; series mostly up to 57.5 µM
In short: as §1

Tov-21-G = experiment: as above; details: Gynecologic cancer cell panel viability, ATPlite luminescence, 48 h; series mostly up to 57.5 µM
In short: as §1

Tov112D = experiment: as above; details: Gynecologic cancer cell panel viability, ATPlite luminescence, 48 h; series mostly up to 57.5 µM
In short: as §1

[1] = Drug repurposing screens with cells derived from glioblastoma tumor samples (AID 1345199); details: GBM patient neurospheres viability, ATP luminescence, 48 h; note: nearly all actives have a fitted effect of over 40% in size; note: potency is the fitted concentration of half-maximal effect
In short: (§2)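 Four patient lines of CD133+ GBM neurospheres were screened at several concentrations; hits were retested in those lines plus three slower-growing GBM lines, using 48-hour treatment and ATP-based viability.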

astro = experiment: as above; details: viability, ATP luminescence, 48 h; series mostly up to 45.9 µM
In short: as §2

[2] = at 45.9 µM (top of the series), tumour line B
[3] = at 46.1 µM (top of the series), tumour line C
[4] = at 45.9 µM (top of the series), tumour line D
[5] = at 46 µM (top of the series), tumour line A
% is set by controls: 0 for no effect and ±100 for the full control effect.

O=C1CC2(CCCC2)CC(=O)N1CCCCN1CCN(c2ncccn2)CC1
active: Potency ([1]; tumour line A) 5.01 µM
inactive: Potency (Es-2) | Potency (HeLa) | Potency (Hek293T) | Potency (JEG-3) | Potency (OV90) | Potency (PA-1) | Potency (SKOV3) | Potency (Tov-21-G) | Potency (Tov112D) | activity, negative = cell killing [1, 2] -25.4% | activity, negative = cell killing [1, 3] -16.7%

COC(=O)[C@@H](N)Cc1ccc(O)c(O)c1
inactive: Potency (Es-2) | Potency (HeLa) | Potency (Hek293T) | Potency (JEG-3) | Potency (OV90) | Potency (PA-1) | Potency (SKOV3) | Potency (Tov-21-G) | Potency (Tov112D)

CC(=O)OCC1=C(C(=O)O)N2C(=O)[C@@H](NC(=O)Cc3cccs3)[C@H]2SC1
inactive: Potency (Es-2) | Potency (HeLa) | Potency (Hek293T) | Potency (JEG-3) | Potency (OV90) | Potency (PA-1) | Potency (SKOV3) | Potency (Tov-21-G) | Potency (Tov112D) | activity, negative = cell killing [1, 2] 5.86% | activity, negative = cell killing [1, 4] -7.52% | activity, negative = cell killing [1, 5] -19.9% | activity, negative = cell killing [1, 3] -19.9%

NC/C=C/C(=O)O
inactive: Potency (Es-2) | Potency (HeLa) | Potency (Hek293T) | Potency (JEG-3) | Potency (OV90) | Potency (PA-1) | Potency (SKOV3) | Potency (Tov-21-G) | Potency (Tov112D) | activity, negative = cell killing [1, 2] -2.84% | activity, negative = cell killing [1, 4] -13.4% | activity, negative = cell killing [1, 5] -7.07% | activity, negative = cell killing [1, 3] -22.1%

Brc1c(NC2=NCCN2)ccc2nccnc12
inactive: Potency (Es-2) | Potency (HeLa) | Potency (Hek293T) | Potency (JEG-3) | Potency (OV90) | Potency (PA-1) | Potency (SKOV3) | Potency (Tov-21-G) | Potency (Tov112D) | activity, negative = cell killing [1, 2] -5.79% | activity, negative = cell killing [1, 4] -4.16% | activity, negative = cell killing [1, 3] 4.36%

CCN(Cc1ccncc1)C(=O)C(CO)c1ccccc1 (stereo unspecified)
inactive: Potency (Es-2) | Potency (HeLa) | Potency (Hek293T) | Potency (JEG-3) | Potency (OV90) | Potency (PA-1) | Potency (SKOV3) | Potency (Tov-21-G) | Potency (Tov112D) | activity, negative = cell killing [1, 2] -2.8% | activity, negative = cell killing [1, 4] -5.82% | activity, negative = cell killing [1, 5] -16.9% | activity, negative = cell killing [1, 3] 1.27% | Potency (astro)

O=C(O)CN(CCOCCOCCN(CC(=O)O)CC(=O)O)CC(=O)O
inactive: activity change, negative = cytotoxicity (Es-2) -1.06% [at 0.462 µM] | activity change, negative = cytotoxicity (HeLa) 11.5% [at 0.462 µM] | activity change, negative = cytotoxicity (Hek293T) -0.823% [at 0.462 µM] | activity change, negative = cytotoxicity (JEG-3) -5.11% [at 0.462 µM] | activity change, negative = cytotoxicity (OV90) 2.64% [at 0.462 µM] | activity change, negative = cytotoxicity (PA-1) -1.54% [at 0.462 µM] | activity change, negative = cytotoxicity (SKOV3) 17.7% [at 0.462 µM] | activity change, negative = cytotoxicity (Tov-21-G) 1.63% [at 0.462 µM] | activity change, negative = cytotoxicity (Tov112D) 6.01% [at 0.462 µM] | activity, negative = cell killing [1, 2] -21% | activity, negative = cell killing [1, 4] -7% | activity, negative = cell killing [1, 5] -22.8% | activity, negative = cell killing [1, 3] 4.28% | Potency (astro)

Cc1ccc(=O)n(-c2ccccc2)c1
inactive: Potency (Es-2) | Potency (HeLa) | Potency (Hek293T) | Potency (JEG-3) | Potency (OV90) | Potency (PA-1) | Potency (SKOV3) | Potency (Tov-21-G) | Potency (Tov112D) | activity, negative = cell killing [1, 2] -7.87% | activity, negative = cell killing [1, 4] 11.3% | activity, negative = cell killing [1, 5] -13.3% | activity, negative = cell killing [1, 3] -7.43% | Potency (astro)
